# In all, about 310,000 compounds went through this assay and about 14,000 (4.5%) showed an effect of 50% or more. The effect is printed as a negative number. Shown is part of a subset that was picked to be rich in strong results.
# Target: human ether-à-go-go-related gene (hERG) potassium channel (human, UniProt Q12809)
# Assay: primary screen, population patch clamp on CHO cells stably expressing hERG; higher = less effect of the substance
# 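Also: peak tail current of the secondary pulse compared with the same well before compound.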
# Chain of human ether-à-go-go-related gene (hERG) potassium channel (Q12809 whole entry, looked up): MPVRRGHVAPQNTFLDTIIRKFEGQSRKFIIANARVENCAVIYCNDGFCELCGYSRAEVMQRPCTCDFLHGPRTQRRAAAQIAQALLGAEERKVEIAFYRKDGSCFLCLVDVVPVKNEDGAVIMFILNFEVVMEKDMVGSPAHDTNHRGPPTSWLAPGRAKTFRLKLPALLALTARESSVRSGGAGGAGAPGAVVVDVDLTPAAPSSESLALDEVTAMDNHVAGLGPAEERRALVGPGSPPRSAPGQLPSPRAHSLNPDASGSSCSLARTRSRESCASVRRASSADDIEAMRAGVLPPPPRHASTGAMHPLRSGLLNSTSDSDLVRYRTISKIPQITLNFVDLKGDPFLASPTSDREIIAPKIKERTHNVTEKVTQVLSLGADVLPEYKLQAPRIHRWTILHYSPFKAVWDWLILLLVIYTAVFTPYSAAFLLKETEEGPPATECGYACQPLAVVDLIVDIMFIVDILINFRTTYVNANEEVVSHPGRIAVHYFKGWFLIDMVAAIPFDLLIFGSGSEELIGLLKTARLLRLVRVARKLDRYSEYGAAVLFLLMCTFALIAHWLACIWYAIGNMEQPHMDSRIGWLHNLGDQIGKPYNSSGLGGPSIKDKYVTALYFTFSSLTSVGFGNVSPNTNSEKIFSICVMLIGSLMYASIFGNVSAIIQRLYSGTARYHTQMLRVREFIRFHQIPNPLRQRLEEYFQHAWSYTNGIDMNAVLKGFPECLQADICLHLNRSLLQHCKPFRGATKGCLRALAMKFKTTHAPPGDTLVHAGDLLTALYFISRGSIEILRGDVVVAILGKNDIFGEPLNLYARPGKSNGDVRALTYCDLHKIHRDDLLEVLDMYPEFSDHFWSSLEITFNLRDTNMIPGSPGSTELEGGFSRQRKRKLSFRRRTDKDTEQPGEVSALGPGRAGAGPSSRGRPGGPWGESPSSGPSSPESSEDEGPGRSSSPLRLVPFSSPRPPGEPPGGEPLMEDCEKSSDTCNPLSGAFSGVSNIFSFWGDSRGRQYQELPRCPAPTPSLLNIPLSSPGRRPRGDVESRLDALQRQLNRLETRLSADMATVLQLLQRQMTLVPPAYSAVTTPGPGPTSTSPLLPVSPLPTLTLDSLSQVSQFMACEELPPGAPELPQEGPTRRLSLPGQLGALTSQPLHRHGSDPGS
row,SMILES,"hERG current change (%, negative = inhibition) at 10uM [%]"
1,O=C1NC(=O)N(c2cccc(Cl)c2)C(=O)/C1=C\c1ccc(Sc2nc3ccccc3[nH]2)o1,13.9
2,O=C1N=C(N2CCCC2)S/C1=C\C=C\c1ccccc1,-32.4
3,Clc1ccc(C2=C3CCCCn4c(-c5ccccc5)c[n+](c43)C2)cc1.[Br-],-82.1
4,O=C(NC(CC(=O)N1CCCC(C(F)(F)F)C1)c1ccccc1)c1ccccc1Cl (stereo not drawn),-8.81
5,CNC(=O)c1ccccc1Sc1ccccc1CO,27.9
6,Cc1ccc(C#N)c(SCc2ccccc2[N+](=O)[O-])n1,2.72
7,Cc1ccc(NCc2nnc(SCCN3CCCCC3)n2CC2CCCO2)c(C)c1 (stereo not drawn),-58.5
8,COc1cccc(CN2CCN(C(=O)Nc3ccc([N+](=O)[O-])cc3)CC2)c1,-57.2
9,COc1ccc2cc(C(=O)NCc3ccccc3CN3CCCC3)ccc2c1,-68.2
10,O=C(c1cc(-c2ccccc2)nc2ccccc12)N1CCOCC1,27.6
11,CN(C)C(=O)Oc1c(Cl)cc(Cl)c2ccccc12,-36.2
12,CN(C)C1=NC[C@H](Cc2ccccc2)N1CCc1cccc(F)c1,-64.1
13,Cc1ccc2nc(-c3ccc(NC(=O)CN4C(=O)NC(C)(c5ccc(OC(F)F)cc5)C4=O)cc3)sc2c1 (stereo not drawn),12.4
14,Cc1cccc(OCc2nnc(SCC(=O)O)n2Cc2ccccc2)c1,28.1
15,CC1CCN(CCOc2ccccc2-c2ccccc2)CC1.O=C(O)C(=O)O,-58.6
16,N#Cc1nc(-c2ccccc2F)oc1N1CCN(C(=O)c2ccco2)CC1,-18.2
17,Fc1cccc(Cc2noc(CN3CCCN(C4Cc5ccccc5C4)CC3)n2)c1,-86.5
18,CC(=NCC1CCCO1)c1c(O)n(-c2ccc(C)cc2)c(=O)[nH]c1=O (stereo not drawn),-8.18
19,COc1ccc(-c2cc3c(=O)n(CC(=O)NCCCc4ccccc4)ncn3n2)cc1,7.35
20,COc1ccc(-c2nnc(SCC(=O)N(Cc3ccccc3)C(C)(C)C)o2)cc1OC,-22.9
21,O=C(NNS(=O)(=O)c1ccccc1)c1cc2cc3ccccc3nc2s1,-10.4
22,O=C(CSc1nnc(NC(=O)c2ccccc2F)s1)NC1CC1,19.2
23,CCOC(=O)N1CCN(C(=O)c2ccc3c(c2)N(C)C(=O)/C(=C\c2ccc(OCC)c(OC)c2)S3)CC1,-32.5

row,SMILES,"hERG current change (%, negative = inhibition) at 10uM [%]"
1,COc1ccc(-n2c(CN3CCC(C(N)=O)CC3)nc3ccc([N+](=O)[O-])cc3c2=O)c(OC)c1,-3.9
2,Cc1ccc(-n2nc3c(c2NC(=O)c2ccco2)CS(=O)(=O)C3)cc1,-25.7
3,CCOc1cc([C@@H]2C[C@H]3CN(c4ccccc4)C(=O)[C@]34CCCN24)ccc1OC,-10.4
4,N#Cc1nc(-c2ccco2)oc1N1CCN(c2ccccc2)CC1,-62.9
5,Cc1ccc(SCC(=O)Nc2ccc(N3CCN(C)CC3)c(F)c2)c(C)c1,-72
6,COc1cc2c(cc1OC)-c1c(OC)c(OC)c(OC)c3ccnc(c13)C2=O,-53.8
7,CCOc1ccc(S(=O)(=O)N2CCC(C(=O)NCc3cccnc3)CC2)cc1,-27.1
8,Cl.c1ccc(-c2csc(=Nc3cccnc3)n2CC2CCCO2)cc1 (stereo not drawn),-31.4
9,CC(Oc1ccc2c3c(c(=O)oc2c1)CCCC3)C(=O)NCC(O)c1ccccc1 (stereo not drawn),16.8
10,COC(=O)N/N=C\c1cc(Br)ccc1OCc1ccccc1,-6.55
11,Cc1ccc(NC(=O)C2CCC(CNC(=O)[C@@H]3Cc4ccccc4CN3)CC2)cc1 (stereo partly drawn),-25.8
12,CC(=O)c1sc(NC(=O)c2ccc(COc3ccccc3Cl)o2)nc1C,33.5
13,O=S(=O)(c1ccccc1)c1nc(-c2ccco2)oc1N1CCCCC1,-37.1
14,O=C(Nc1ccccc1Cl)OC1CN2CCC1CC2 (stereo not drawn),-32.9
15,NNC(=O)CNS(=O)(=O)c1ccc([N+](=O)[O-])cc1,17.4
16,CCOc1cccc(OCCn2cnc3ccccc3c2=O)c1,5.84
17,NC(=O)N/N=C/C=C/c1ccc(F)cc1,8.5
18,O=C(CN1CCN(C(C(=O)Nc2ccc(F)cc2)c2ccccc2)CC1)NC1CC1 (stereo not drawn),-27.8
19,CC12CC(NC(=O)N1c1cccc(C(=O)N3CCN(c4ccccc4F)CC3)c1)c1ccccc1O2 (stereo not drawn),-6.74
20,COc1ccc(NC(=O)CCc2nnc3ccc(N4CCN(c5cccc(OC)c5)CC4)nn23)cc1,-22.8
21,O=C(NC1CC1)C1CCN(C2CCN(C(=O)c3c(F)cccc3Cl)CC2)CC1,13.3
22,Cc1ccn2cc(CCNS(=O)(=O)c3ccc4ccccc4c3)nc2c1,-39.6
23,COc1ccc(Cn2cnc3c(N)c(C)c(C)cc32)cc1,5.13

row,SMILES,"hERG current change (%, negative = inhibition) at 10uM [%]"
1,CC1(C)C(c2ccccc2)=NC(c2cccnc2)=[N+]1[O-],14.8
2,CCOC(=O)Cc1csc(NC(=O)CN2CCOCC2)n1,14.1
3,CCN(CC)c1ccc(CNCCc2ccc(F)cc2)cc1.Cl,-58.8
4,CC(=O)c1ccc(Oc2cc(C)nc(N3CCOCC3)n2)cc1,-13.3
5,COc1cc(-c2nc3sc(C)c(C)c3c(=O)o2)cc(OC)c1OC,19
6,CCOc1ccc(C(=O)C[n+]2ccc(C(=O)NCc3ccccc3)cc2)cc1.[Br-],-36
7,Cc1ccc(S(=O)(=O)N(CCCN2CCCC2=O)Cc2cc3c(C)ccc(C)c3[nH]c2=O)cc1,-64
8,CCCn1c2ccccc2c2cnn(CC(=O)NC3CCN(Cc4ccccc4)CC3)c(=O)c21,-55.1
9,CC(=O)Nc1ccc(S(=O)(=O)NC2=C(N3CCN(C)CC3)C(=O)c3ccccc3C2=O)cc1,-0.763
10,Cl.N=c1n(Cc2ccccc2Cl)c2ccccc2n1CC(O)c1ccco1 (stereo not drawn),-56.7
11,Nc1ccc(N=Nc2ccccc2)c2ccccc12,22.4
12,CCc1ccc(N2CC(C(=O)N3CCN(c4ccccn4)CC3)CC2=O)cc1 (stereo not drawn),-24.3
13,NC(=O)c1ccc(NC(=O)CSc2nnc(-c3ccc4c(c3)OCO4)o2)cc1,2.05
14,O=C(C1COc2ccccc2O1)N1CCCC1 (stereo not drawn),16.8
15,CCOc1cc(N2CCOCC2)c(OCC)cc1NC(=O)CN1C(=O)C2CC=CCC2C1=O (stereo not drawn),-8.84
16,O=C(NCCc1ccccc1)c1ccc(S(=O)(=O)N2CCCC2)cc1,-5.37
17,O=C(NCCc1nc2ccccc2[nH]1)/C(=C/c1ccco1)NC(=O)c1ccccc1Br,-64.9
18,C=C(C)Cn1c(-c2ccccc2)nc2ccccc21,-64.9
19,COc1ccc(C2C(C(=O)Nc3ccc(OC)c(OC)c3)c3ccccc3C(=O)N2C)cc1 (stereo not drawn),27.7
20,COCCCn1c(C)nnc1SCC(=O)NNC(=O)COc1ccc(Cl)cc1,22.6
21,COC(=O)Cn1nc(-c2ccccc2)c2cc(Cl)ccc21,-0.627
22,COc1ccc(/C=C/C2=CCN(C)CC2)cc1.Cl,-19.7
23,CN(C)S(=O)(=O)N(CC(=O)NCc1ccccc1)c1ccccc1,1.87

row,SMILES,"hERG current change (%, negative = inhibition) at 10uM [%]"
1,O=C(Nc1ccccc1Cl)c1ccc2c(=O)n3c(nc2c1)CCC3,-6.14
2,N#Cc1c(C(F)(F)F)cc(-c2ccc(Cl)c(Cl)c2)nc1SCCN1CCOCC1,6.62
3,O=C(Nc1ccc(N2CCCCC2)cc1)c1cccnc1Cl,13.4
4,Cc1ccc(-c2cc(-c3cccs3)[nH]n2)c(O)c1,1.75
5,Cc1ccc(-c2nnc(N3CCCCC3)c3ccccc23)cc1S(=O)(=O)NCC1CCCO1 (stereo not drawn),-16
6,O=C1c2ccccc2C(=O)N1CCc1nc2ccccc2c(=O)n1CCCn1ccnc1,-62.5
7,O=C(c1ccc(F)cc1)N1CCN(S(=O)(=O)c2ccc(Br)cc2)CC1,-5.63
8,O=C(Nc1ccccn1)c1ccc2c(=O)n3c(nc2c1)CCCCC3,-47.2
9,COc1ccc(C2c3ccc(O)cc3Oc3ncn(CCN4CCOCC4)c(=N)c32)cc1 (stereo not drawn),-28.1
10,CCOC(=O)C1(CCCc2ccccc2)CCN(C(=O)CCC2=NNC(=O)CC2)CC1,11.8
11,O=C(c1cn(CC2CCCCC2)nn1)N1CCN(c2ccc(F)cc2)CC1,-52.5
12,Cc1oncc1C(=O)Nc1cccc(C#N)c1,4.43
13,COc1ccc(OC)c(Nc2cc(C)c3ccccc3n2)c1,2
14,CCC(=O)c1ccc(N2CCN(C(=O)COc3ccc(F)cc3)CC2)c(F)c1,-73.4
15,C/C(=N\NC(=S)NCc1ccccc1)c1ccc(Br)cc1,22.8
16,Cc1nnc(NC(=O)c2ccc(-c3ccc([N+](=O)[O-])cc3)o2)s1,-11.7
17,Nc1c(C(=O)Nc2ccccc2)c2nc3ccccc3nc2n1CCCN1CCOCC1,18.7
18,CS(=O)(=O)c1nc(S(=O)(=O)c2ccc(Cl)cc2)c(NCCCN2CCOCC2)s1,-46.8
19,Cc1cc(C)c(NC(=O)Cn2cc3c(n2)CCCC3)c(C)c1,10.4
20,CCOC(=O)c1cnn(-c2nc(CC)nc3sc4c(c23)CCC4)c1N,8.44
21,CC1=C(C(=O)OC(C)C)C(c2ccc(F)cc2)NC(=O)N1 (stereo not drawn),-5.4

# Reference: paper PMC4336329 (PLoS ONE, 2015)
